HCMV antiviral – human cytomegalovirus inhibition; HFF cells, HCMV-luciferase reporter, 72 h; stronger effect = lower value; activity change, negative = inhibition, % at 57.5 µM; hit rate 4.5% among 410,000; AID 1259415; in the data active means activity change below about -60%; inconclusive means no clear call, values can overlap the other calls; inactive means above about -39%
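Steps: HFFs plated, 16 h 37C; compounds added; HCMV-luciferase added to MOI 1 PFU/cell; 72 h 37C; OneGlo reagent, 5 min room temperature; luminescence read, normalized to controls.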
Vaccinia Venus – vaccinia inhibition (Venus reporter); Vaccinia virus Venus reporter expression, fluorescence; hit rate 0.46% among 330,000; Potency, µM (titrated, usually from 36.5 µM), without a hit: top-dose activity change, negative = inhibition, actives largely listed as inhibitors; calls by dose curve; tested in A549 cells; further: potency means the concentration at half of the fitted maximal effect; nearly all actives have a fitted effect of over 30% in size
Lassa entry inh – Lassa virus entry inhibition. Lassa virus pseudotype entry inhibition, cell reporter. Potency, µM (doses to about 37.9 µM), inactives show top-dose activity change, negative = inhibition, actives largely listed as inhibitors. hit rate 1.2% among 300,000. AID 540256; calls by dose curve; tested in HEK293 cells; further: potency means the concentration at half of the fitted maximal effect; nearly all actives have a fitted effect of over 50% in size
Marburg entry inh – blocks Marburg virus binding to or entry into cells. Marburg virus pseudotyped entry inhibition, cell reporter. Potency, µM (series often up to 37.8 µM), inactives show at the highest dose activity change, negative = inhibition, most hits filed as inhibitors. hit rate 1.8% among 300,000. AID 540276; calls by dose curve; tested in HEK293 cells; further: potency means the concentration at half of the fitted maximal effect
HCV inh – HCV inhibition | Huh7.5.1 HCVcc-Cre infection, luciferase reporter, 44 h | Potency, µM (top dose mostly 41.8 µM), without a hit: top-dose activity change, negative = inhibition, usual class: inhibitors | hit rate 3.4% among 340,000 | AID 651820; active means well fitted inhibition curve with a large enough effect; inconclusive means small, poorly fitted or top-dose-only effect, or another doubt; inactive means no such curve, though single readings can be large or run the other way; further: potency means the concentration at half of the fitted maximal effect
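Infectious HCV cell culture screen: compound-treated cells (1,000/well, pre-plated 4 h) are infected with HCVcc-Cre at roughly 0.5 moi and grown 44 h. Infection is quantified by luciferase signal after 15 min substrate incubation at room temperature.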
Vaccinia mCherry – vaccinia inhibition (mCherry reporter); Vaccinia virus mCherry reporter infection, fluorescence; Potency, µM (highest dose often 36.5 µM), without a hit: top-dose activity change, negative = inhibition, most hits filed as inhibitors; hit rate 0.63% among 310,000; AID 720579; calls by dose curve; tested in A549 cells; further: potency means the concentration at half of the fitted maximal effect; nearly all actives have a fitted effect of over 35% in size
An asterisk follows results filed as active; i = inactive; ? = inconclusive; / = no result shown; [ ] = another dose, or the depositor's remark. Sampled rows, rich in hits. Any-hit rate of the full collection: about 7.8%. On the % scale 0 is the no-effect control and ±100 the full control effect.

SMILES | HCMV antiviral | Vaccinia Venus | Lassa entry inh | Marburg entry inh | HCV inh | Vaccinia mCherry
Cc1ccc(C(=O)c2sc(Nc3ccc(F)cc3)nc2N)c(C)c1 | ? | -20% | -6%[46.1 µM] | / | / | ?
O=C(Nc1ccc(N2CCN(C(=O)c3ccccc3)CC2)c(Cl)c1)c1ccco1 | -33 | ? | ? | ? | 10µM* | -25%
CCOC(=O)c1cc(-c2ccccc2)nc2c1c(C)nn2-c1ccccn1 | -8 | ? | -22% | ? | 10µM* | /
O=C(c1cc(C2CC2)nc2ccc(Br)cc12)N1N=C(C(F)F)CC1(O)C(F)F (centres undefined) | -73* | / | ? | ? | ? | /
O=C(Nc1cnn(Cc2ccc(Cl)cc2Cl)c1)c1noc2c1CCc1ccccc1-2 | -18 | -5% | 11%[46.1 µM] | ? | / | -17%
Cc1ccc(C)c(N2CCN(C(=O)c3cc4c(=O)n(Cc5ccco5)ccc4nc3C)CC2)c1 | -39 | -16% | -14%[46.1 µM] | / | / | -21%
O=C(Nc1ccc(N2CCCCC2)c(Cl)c1)c1ccc2c(c1)OCCO2 | -77* | ? | -24% | -25%[46.1 µM] | 10µM* | -17%
CN(C)c1ccc(C=c2c3cc([N+](=O)[O-])ccc3n3c2cc(-c2ccccc2)[n+]3C)cc1 | -100* | 8% | 8.9µM* | ? | ? | 42%
O=C(c1ccco1)N1CCN(c2ccc([N+](=O)[O-])cc2F)CC1 | 8 | -6% | 14%[46.1 µM] | 18%[46.1 µM] | -18% | -14%
CCc1nc2ccc(C(=O)N3CCN(c4ccc([N+](=O)[O-])cc4)CC3)cc2nc1CC | ? | / | / | / | 13µM* | /
Clc1ccc(OCCn2c(-c3ccco3)nc3ccccc32)cc1 | -75* | / | 8% | -16% | -22% | /
COc1ccccc1CN1CCNC(=O)C1=O | 0 | 6% | -2%[46.1 µM] | / | / | 2%
CSc1ncc2c(n1)-c1ccccc1N(Cc1ccc(Cl)cc1)S2(=O)=O | -10 | -7% | 14%[46.1 µM] | / | / | -8%
Cc1c(C(=O)NCCC2=CCCCC2)oc2ccc(S(=O)(=O)N3CCOCC3)cc12 | -69* | / | 8.2µM* | ? | 10µM* | /
Cc1ccc(C)c(Cn2c(O)c(N=NC(=S)Nc3ccccc3F)c3ccccc32)c1 | 4 | / | ? | ? | 3.2µM* | /
C=CCN=c1scc(C)n1/N=C/c1ccc(O)c(O)c1 | -97* | 4% | / | / | 11µM* | 0%
CC(=O)N1c2ccc(S(=O)(=O)N3CCCCCC3)cc2CC1C(=O)NCc1ccc(Cl)cc1 (centres undefined) | 15 | -8% | -8%[46.1 µM] | / | / | -19%
CCN(CC)S(=O)(=O)c1cc(C(=O)Nc2ccc(Cl)cn2)ccc1C | 41 | ? | ? | ? | 16µM* | /
CCOc1ccc(/C=N/Nc2cc(N3CCOCC3)ncn2)c(O)c1 | 24 | ? | / | / | / | ?
Oc1ccc2ccccc2c1C=Nc1ccccc1Br | -12 | / | / | / | 4% | /
O=C(COc1ccc(Br)cc1)N1CCN(c2ccc([N+](=O)[O-])c(N3CCCCC3)c2)CC1 | 61 | -19% | -1% | -1% | ? | -21%
O=C1CCC=C1C(O)CCc1ccccc1 (centres undefined) | / | / | / | 34%[14.2 µM] | / | /
COC[C@@H](O)[C@H]1OCc2cccc(OC)c2[C@H]1C=Cc1ccccc1 | / | / | / | 8%[14.2 µM] | / | /
COc1cc2cc(CN(Cc3nnnn3Cc3ccco3)C3CCCCC3)c(=O)[nH]c2cc1OC | -22 | -17% | -12% | ? | -7% | /
COc1ccc(NC(=O)c2nnn(CC(=O)Nc3cccc(C)c3C)c2N)c(OC)c1 | -32 | -19% | -9%[46.1 µM] | / | / | -24%
SMILES | HCMV antiviral | Vaccinia Venus | Lassa entry inh | Marburg entry inh | HCV inh | Vaccinia mCherry
Cc1cccc2cc(-c3ccccc3)c(-c3ccccc3)c[n+]12 | -97* | -15% | 11µM* | ? | ? | 0%
C#CC[N+](C)(C)CC#Cc1ccc(Cl)cc1 | -94* | ? | -14% | -3%[46.1 µM] | -20% | ?
O=[N+]([O-])c1cc(S(=O)(=O)N2CCCC2)ccc1O | 16 | -9% | 7% | ? | 13% | -11%
COc1ccc(CCNc2cc(N3CCN(C(=O)c4ccc(C)cc4)CC3)ccc2[N+](=O)[O-])cc1OC | / | / | 8% | -22% | 4% | /
COc1ccc(-c2c(C)nn3c(N4CCN(c5cc(Cl)ccc5C)CC4)cc(C)nc23)cc1OC | -31 | -4% | -1%[46.1 µM] | -2%[46.1 µM] | / | -7%
O=C(NCCc1ccc(F)cc1)C(=O)NCC1CCCN1S(=O)(=O)c1ccccc1 (centres undefined) | -34 | -23% | 7.1µM* | ? | 11µM* | ?
Cc1ccc(NC(=O)CN2CCN(C3CCCCC3)C(=O)C2=O)cc1 | 14 | -4% | -7%[46.1 µM] | / | / | -8%
CCOC(=O)/C(=C\c1ccc(OC(F)F)cc1)C1=Nn2c(nnc2-c2ccc(Cl)cc2)SC1 | / | 13µM* | ? | ? | ? | ?
COc1ccc(-c2nc3cnc(Nc4ccccn4)cc3n2C)cc1OC | -10 | / | / | / | / | /
CCN(CC)C(=O)Oc1cc2c(-c3cc4cccc(OC)c4o3)cc(=O)oc2cc1C | -17 | 2% | ? | 26%[46.1 µM] | 6.3µM* | i
Cc1ccc(Oc2ccc(S(=O)(=O)N3CCOCC3)cc2C(N)=O)c(-n2nc3ccccc3n2)c1 | -85* | ? | ? | ? | -14% | /
CCC1CCCCN1S(=O)(=O)c1cc(C(=O)Nc2ccc(C)c(F)c2)ccc1F (centres undefined) | -91* | ? | ? | / | / | ?
COc1ccccc1Oc1ccc(S(=O)(=O)N2CCOCC2)cc1S(=O)(=O)N1CCOCC1 | -29 | -10% | 17% | -2% | 7% | /
CN1C=C/C(=C\c2cc[n+](C)c3ccccc23)c2ccccc21 | -100* | / | / | / | 4.5µM* | /
CC(C)[C@H](NC(=O)c1ccc(C(C)(C)C)cc1)C(=O)N1CCN(Cc2ccc3c(c2)OCO3)CC1 | ? | -24% | ? | ? | 11µM* | -10%
N#CC1c2ccccc2-n2nncc2CN1S(=O)(=O)c1ccc(Cl)cc1 (centres undefined) | -14 | -7% | / | / | ? | -11%
COc1ccc2[nH]c(C(=O)N/N=C/c3ccc(O)cc3O)cc2c1 | -90* | ? | / | / | ? | ?
Cc1ccc(C(=O)Nc2cnn(-c3ccc(C(=O)NCc4nc(-c5ccccc5)n[nH]4)cc3)c2)c(C)c1 | / | -25% | / | / | / | -21%
COc1cc(/C=N\NC(=O)c2ccc(Cn3nc([N+](=O)[O-])c(Cl)c3C)o2)ccc1O | 54 | 18µM* | -1% | 8%[46.1 µM] | -24% | /
CCCC[S@@](=N)(=O)CC[C@@H](N)C(=O)O | / | / | / | 7% | / | /
Nc1c(-c2cccc(Cl)c2)cnn1-c1cccc(C(F)(F)F)c1 | -18 | / | 7% | 19% | ? | /
c1ccc(-c2nc(-c3ccccn3)no2)cc1 | -18 | -7% | ? | ? | -1% | i
Cc1noc(C)c1C(=O)Nc1cc(Cl)ccc1N1CCOCC1 | -9 | / | / | / | 10µM* | /
CCCCSc1nc2sc3c(c2c(=O)n1-c1ccccc1C)CC(C)(C)OC3 | -30 | -3% | -4%[46.1 µM] | 3%[46.1 µM] | / | -9%
COc1cc(/C=N/NC(=S)Nc2cccc(Cl)c2C)ccc1OCC(=O)N1CC(C)OC(C)C1 (centres undefined) | -33 | -28% | ? | ? | 11µM* | -21%
COc1ccc2c(c1)c(C)cc[n+]2Cc1ccccc1 | -85* | / | / | / | -17% | /
